Counter-ions that a name gives are not always drawn. ± gives the standard deviation of the averaged measurements.
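Note: viability read as CCK-8 absorbance at 450 nm in cells co-exposed to the GPX4 inhibitor RSL3, relative to a 0.01% DMSO vehicle control.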

In the experiment the test system is HT-1080. The experiment in a line: relative cell viability with RSL3 co-treatment (fraction of control); higher = stronger protection from RSL3-induced ferroptosis (higher viability). As to conditions: 10 µM.
Regarding `CCN1CCN(Cc2ccc(C(=O)Nc3ccc(C)c(Oc4ccc5c(c4)CC(=O)N5)c3)cc2C(F)(F)F)CC1`, the relative cell viability is 0.46 ± 0.046. `C[C@@H](NC(=O)c1ncnc(N)c1Cl)c1ncc(C(=O)Nc2cc(C(F)(F)F)c(Cl)cn2)s1`: the relative cell viability came to 0.6467 ± 0.0058. On to `CN1CCN(Cc2ccc(-c3cnc4[nH]cc(-c5ccc6[nH]ccc6c5)c4c3)cc2)CC1`, for which the relative cell viability was determined as 0.497 ± 0.04. Turning to `O=C(/C=C/c1ccc2ccccc2n1)c1ccncc1`, the relative cell viability is 0.64 ± 0.075.

`COc1ccc(S(=O)(=O)N(C(C)=O)c2ccccc2/C=C/c2cc[n+]([O-])cc2)cc1`: the relative cell viability came to 0.633 ± 0.015. `COc1cc2c(Oc3ccc4[nH]c(C)cc4c3F)ncnc2cc1OCCCN1CCCC1` [Cediranib (AZD2171)]: the relative cell viability is 0.283 ± 0.023. `CN1CCN(c2ccc(C(=O)Nc3n[nH]c4ccc(Cc5cc(F)cc(F)c5)cc34)c(NC3CCOCC3)c2)CC1` [Entrectinib (RXDX-101)]: the relative cell viability was found to be 0.537 ± 0.045.

With `O=C1Nc2ccccc2/C1=C1/Nc2ccccc2C1=O` [Indirubin], the relative cell viability turned out to be 0.75 ± 0.066. `CCNc1nc(Nc2cc(F)c(C(=O)N3CCOCC3)cc2OC)ncc1C(F)(F)F`: the relative cell viability stood at 0.69 ± 0.089. Regarding `COc1cc2c(c(OC)c1OC)-c1c(cc3c(c1OC)OCO3)CC(C)C(C)C2` (stereo not drawn) [Schisandrin B (Sch B)], the relative cell viability is 1.01 ± 0.17. To `CCn1c(N)c(C(=O)NC)c(=O)c2ccc(C#CC(C)(O)COC)nc21` (stereo not drawn) belongs 0.89 ± 0.16; to `Nc1ccc(-c2ccc3ncc4ccc(=O)n(-c5cccc(C(F)(F)F)c5)c4c3c2)cn1` [Torin 2], 0.687 ± 0.047. Consider `Cc1cc(CS(=O)(=O)c2ccccc2)cc(OCc2ccc(CN3CCC[C@@H]3CO)cc2)c1`, for which the relative cell viability came out at 0.723 ± 0.12. As to `C1=N/C2=N/c3ccc(OCCN4CCCC4)c(c3)COC/C=C/COCc3cccc(c3)C(=C1)N2` [Pacritinib (SB1518)], the relative cell viability stood at 0.467 ± 0.096.

For the compound `CNC(=O)CN1CCC(Oc2cc3c(Nc4cccc(Cl)c4F)ncnc3cc2OC)CC1` [Sapitinib (AZD8931)], the relative cell viability worked out at 0.56 ± 0.095. As for `NC[C@@](O)(c1ccc(Cl)cc1)c1ccc(-c2cn[nH]c2)cc1`, the relative cell viability is 0.687 ± 0.22.

On to `N#C/C(=C\c1ccc(O)c(O)c1)C(=O)NCc1ccccc1` [AG-490 (Tyrphostin B42)], for which the relative cell viability was found to be 0.55 ± 0.12. On to `CCN(CC)CCCC(C)Nc1ccnc2cc(Cl)ccc12` (stereo not drawn) [Chloroquine Phosphate], for which the relative cell viability was determined as 0.817 ± 0.12. For `O=C(NOCC1CC1)c1ccc(F)c(F)c1Nc1ccc(I)cc1Cl`, the relative cell viability was 0.693 ± 0.2. For `N#Cc1ccc2[nH]c(O)c(-c3ccc(CN4CCOCC4)cn3)c2c1`, the relative cell viability turned out to be 0.75 ± 0.046. Consider `c1cncc(CN2CCC(n3ncc4c(N5CCOCC5)nc(-c5ccc6[nH]ccc6c5)nc43)CC2)c1`, for which the relative cell viability came to 0.347 ± 0.13. The figure for `Cc1c(CN2CCN(C(=O)[C@H](C)O)CC2)sc2c(N3CCOCC3)nc(-c3cnc(N)nc3)nc12` [Apitolisib (GDC-0980, RG7422)] is 0.47 ± 0.09; for `CCC[C@H](NC(=O)/C(C#N)=C/c1cccc(Br)n1)c1ccccc1` [Degrasyn (WP1130)] it is 0.793 ± 0.064. For `FC(F)(F)c1ccc(/C=C/c2nc(COc3ccc(CCCCn4ccnn4)cc3)co2)cc1` [Mubritinib (TAK 165)], the relative cell viability was found to be 0.653 ± 0.1. To `Cn1cnc2c(F)c(Nc3ccc(Br)cc3F)c(C(=O)NOCCO)cc21` belongs 0.827 ± 0.097; to `CC(C)[C@H](CO)Nc1nc(Nc2cccc(Cl)c2)c2ncn(C(C)C)c2n1` [Purvalanol A], 0.65 ± 0.09. Regarding `O=C1NC(=O)[C@@H](c2cn3c4c(cccc24)CCC3)[C@@H]1c1c[nH]c2ccccc12` [Tivantinib (ARQ 197)], the relative cell viability was found to be 0.64 ± 0.085.

Turning to `CO[C@H]1C[C@@H]2CC[C@@H](C)[C@@](O)(O2)C(=O)C(=O)N2CCCC[C@H]2C(=O)O[C@H]([C@H](C)C[C@@H]2CC[C@@H](O)[C@H](OC)C2)CC(=O)[C@H](C)/C=C(\C)[C@@H](O)[C@@H](OC)C(=O)[C@H](C)C[C@H](C)/C=C/C=C/C=C/1C` [Rapamycin (Sirolimus)], the relative cell viability turned out to be 0.387 ± 0.085. `Cn1c(Nc2ccc(C(F)(F)F)cc2)nc2cc(Oc3ccnc(-c4ncc(C(F)(F)F)[nH]4)c3)ccc21`: the relative cell viability turned out to be 0.593 ± 0.091. The figure for `COC(=O)c1ccc2c(c1)NC(=O)/C2=C(\Nc1ccc(N(C)C(=O)CN2CCN(C)CC2)cc1)c1ccccc1` [Nintedanib (BIBF 1120)] is 0.9 ± 0.12. On to `CS(=O)(=O)CCNCc1ccc(-c2ccc3ncnc(Nc4ccc(OCc5cccc(F)c5)c(Cl)c4)c3c2)o1` [Lapatinib], for which the relative cell viability is 1.21 ± 0.064. To `CCCCCCCCc1ccc(CCC(N)(CO)CO)cc1` [Fingolimod (FTY720) HCl] belongs 0.253 ± 0.1.

As for `O=C(NCCO)c1cccc(-c2cc(Nc3ccc(OC(F)(F)F)cc3)ncn2)c1`, the relative cell viability came out at 0.713 ± 0.13.

For the origin of these results see the supplement of paper PMC9588786.
